From PubChem BioAssay (NCATS)
Records with an inconclusive call do not appear. The source made the active and inactive calls. Calls come from the whole dose curve; as a rule, active = well fitted curve in the direction sought with a large enough effect; inconclusive = small, poorly fitted or top-dose-only effect, or another doubt; inactive = no such curve, though single readings can be large; an effect the other way counts as inactive or inconclusive.

System: not listed separately
Assay: Primary fluorescence-based thiol-reactive (MSTI) qHTS assay for identification of artifact compounds. (AID 1845221); note: nearly all actives have a fitted effect of over 65% in size;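 for activity change, negative = thiol reactive: thiol-reactive compounds lower the probe fluorescence signal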
Details: MSTI thiol-reactivity probe, 1 h; series mostly up to 53.8 µM; activity change, negative = thiol reactive: at the top concentration
Procedure, shortened: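 Thiol-reactive compounds detected by quenching of 4 uM MSTI fluorescence (525/598 nm) after 1 h room-temperature dark incubation in PBS pH 7.4, 2% DMSO. qHTS titration; percent inhibition Hill-fitted against Acetyl-MSTI/MSTI controls.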
Potency is the fitted concentration of half-maximal effect.

SMILES | activity change, negative = thiol reactive | Potency
O=C(O)Cc1ccc2oc(-c3ccc(NC(=O)/C=C/c4ccc(Br)cc4)c(F)c3)nc2c1 | 57.9% (inactive) | –
CC1(C)CCCC2(C)C1C(O)C=C(CO)C2(O)CO (stereo not drawn) | 10.1% (inactive) | –
COc1ccc(Cl)c(Nc2nc3ccccc3nc2NS(=O)(=O)c2cccc(NC(=O)C(C)(C)N)c2)c1 | 123% (inactive) | –
COc1ccc(CNC(=O)c2cc(-c3cncc(C)c3)ncc2-c2nccs2)nc1OC | 25.2% (inactive) | –
COc1nc2sc(C(=O)NC3CC3)c(N)c2c(C)c1Cl | -6.15% (inactive) | –
CC(C)CN(C[C@@H](O)[C@H](Cc1ccccc1)NC(=O)O[C@@H]1CO[C@H]2OCC[C@H]21)S(=O)(=O)c1ccc(N)cc1 | 142% (inactive) | –
CCC(C)/C=C(C)/C=C/c1cc2c(cn1)C(=O)C(C)(OC(C)=O)C(O)=C2Cl (stereo not drawn) | – | 0.736 µM (active)
CC1=C(C(=O)OCc2ccccc2)C(c2ccc(-c3ccccc3)cc2)NC(=O)N1CCCCCC(=O)O (stereo not drawn) | 71.3% (inactive) | –
Nc1nccn2c(C3CCC(C(=O)O)CC3)nc(-c3cc4cccc(Cl)c4[nH]3)c12 (stereo not drawn) | – | 6.7 µM (active)
CC(C)c1cc(C(=O)N2CC[C@@H](NC(=O)C3CC3)C2)n[nH]1 | 31.2% (inactive) | –
CCC1C(=O)N(C)c2cnc(Nc3ccc(C(=O)NC4CCC(N5CCN(CC6CC6)CC5)CC4)cc3OC)nc2N1C(C)C (stereo not drawn) | -22.1% (inactive) | –
CC1CCN(C(=O)CC#N)CC1N(C)c1ncnc2[nH]ccc12 (stereo not drawn) | -5.63% (inactive) | –
COc1cc(-c2ncn(/C=C\C(=O)OC(C)C)n2)cc(C(F)(F)F)c1 | 50.1% (inactive) | –
CC(C)C(N)C(=O)OCCOCn1cnc2c(=O)[nH]c(N)nc21 (stereo not drawn) | -0.084% (inactive) | –
CC[C@]1(O)CC2CN(CCc3c([nH]c4ccccc34)[C@@](C(=O)OC)(c3cc4c(cc3OC)N(C=O)[C@H]3[C@@](O)(C(=O)OC)[C@H](OC(C)=O)[C@]5(CC)C=CCN6CC[C@]43[C@@H]65)C2)C1 (stereo partly drawn) | -7.41% (inactive) | –
O=C(c1ccc(/C=C/c2n[nH]c3ccccc23)cc1)N1CCNCC1 | 41.6% (inactive) | –
CNC(=S)NS(=O)(=O)c1cc(CCNC(=O)c2cc(Cl)ccc2OC)ccc1OC | 25.8% (inactive) | –
CCOC(=O)C(CCc1ccccc1)NC(C)C(=O)N1C(=O)N(C)CC1C(=O)O (stereo not drawn) | -18% (inactive) | –
COc1cc2oc(-c3ccc(O)cc3O)cc2c(OC)c1CC=C(C)C | – | 6.56 µM (active)
CNC(=O)c1cccc(-c2ccc3c(N4CCOC[C@@H]4C)nc(N4CCOC[C@@H]4C)nc3n2)c1 | 82.5% (inactive) | –
Cc1ccc(NC(=O)Nc2cc(C(F)(F)F)ccc2F)cc1Nc1ccc2c(c1)NC(=O)/C2=C\c1ccc[nH]1 | – | 1.34 µM (active)
COc1ccc(C2=N[C@@H](c3ccc(Cl)cc3)[C@@H](c3ccc(Cl)cc3)N2C(=O)N2CCNC(=O)C2)c(OC(C)C)c1 | 148% (inactive) | –
CC(C)CC1NC(=O)C(C)NC(=O)C(CC(C)C)OC(=O)CCCNC1=O (stereo not drawn) | 30.7% (inactive) | –
CC1=C(/C=C/C(C)=C\C=C\C(C)=C/C(=O)O)C(C)(C)CCC1 | -18.5% (inactive) | –
COc1c/c(=C2\C=c3ccccc3=N2)[nH]/c1=C\c1[nH]c(C)cc1C | – | 1.19 µM (active)
Cc1nc([C@](C)(O)CO)sc1-c1cnc(N)c(O[C@H](C)c2cc(F)ccc2-n2nccn2)c1 | 1.35% (inactive) | –
Cc1nc2sc(C(=O)NCc3ccncc3)c(N)c2c(C)c1Cl | 3.76% (inactive) | –
CCOC(=O)C(CCc1ccccc1)NC1CSC(c2cccs2)CN(CC(=O)O)C1=O (stereo not drawn) | 116% (inactive) | –
Cc1cc(N(C)C)ccc1-c1nc2ccc(-c3nc4ccc(N5CCN(C)CC5)cc4[nH]3)cc2[nH]1 | – | 2.38 µM (active)

System: Nanoluciferase (engineered Oplophorus gracilirostris luciferase)
Assay: Primary Nanoluciferase (NLuc) qHTS assay for identification of artifact compounds. (AID 1845222);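 for activity, negative = inhibition: NLuc secreted into diluted conditioned medium of S16 cells; 0% = DMSO and -100% = no enzyme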
Details: NLuc-conditioned medium, Nano-Glo luminescence, 5 min; series mostly up to 54.1 µM; activity, negative = inhibition: at the top concentration
Procedure, shortened: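 S16 cell supernatant NLuc, 1:55; cpds qHTS; 15 min RT dark; Nano-Glo substrate 1:100, 5 min; luminescence; Hill fit of % inhibition.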

SMILES | activity, negative = inhibition | Potency
O=C(O)Cc1ccc2oc(-c3ccc(NC(=O)/C=C/c4ccc(Br)cc4)c(F)c3)nc2c1 | -1.17% (inactive) | –
CC1(C)CCCC2(C)C1C(O)C=C(CO)C2(O)CO (stereo not drawn) | 4.36% (inactive) | –
COc1ccc(Cl)c(Nc2nc3ccccc3nc2NS(=O)(=O)c2cccc(NC(=O)C(C)(C)N)c2)c1 | 1.94% (inactive) | –
COc1ccc(CNC(=O)c2cc(-c3cncc(C)c3)ncc2-c2nccs2)nc1OC | -5.95% (inactive) | –
COc1nc2sc(C(=O)NC3CC3)c(N)c2c(C)c1Cl | -0.315% (inactive) | –
CC(C)CN(C[C@@H](O)[C@H](Cc1ccccc1)NC(=O)O[C@@H]1CO[C@H]2OCC[C@H]21)S(=O)(=O)c1ccc(N)cc1 | -9.41% (inactive) | –
COC(=O)c1ccnc(-c2cc(C(=O)NCCc3ccccc3)ccn2)c1 | 2.52% (inactive) | –
CCC(C)/C=C(C)/C=C/c1cc2c(cn1)C(=O)C(C)(OC(C)=O)C(O)=C2Cl (stereo not drawn) | -9.97% (inactive) | –
COc1cc(O)c2c(c1)C1=CC(O)C(O)CC1(C)OC2=O (stereo not drawn) | -5.7% (inactive) | –
CC1=C(C(=O)OCc2ccccc2)C(c2ccc(-c3ccccc3)cc2)NC(=O)N1CCCCCC(=O)O (stereo not drawn) | -1.28% (inactive) | –
C=CC/C=C\C/C=C\CCCCCCCc1cccc(O)c1C(=O)O | -4.73% (inactive) | –
Nc1ccc(/C=C/C(=O)NCc2cc3cc(-c4ccc(C(=O)N5CCC(F)(F)CC5)cc4)cc(-c4ccc(F)cc4)c3o2)cn1 | -2.11% (inactive) | –
CC(C)c1cc(C(=O)N2CC[C@@H](NC(=O)C3CC3)C2)n[nH]1 | -10.9% (inactive) | –
CCC1C(=O)N(C)c2cnc(Nc3ccc(C(=O)NC4CCC(N5CCN(CC6CC6)CC5)CC4)cc3OC)nc2N1C(C)C (stereo not drawn) | -8.38% (inactive) | –
CC1CCN(C(=O)CC#N)CC1N(C)c1ncnc2[nH]ccc12 (stereo not drawn) | 4.43% (inactive) | –
COc1cc(-c2ncn(/C=C\C(=O)OC(C)C)n2)cc(C(F)(F)F)c1 | -3.02% (inactive) | –
CC(C)C(N)C(=O)OCCOCn1cnc2c(=O)[nH]c(N)nc21 (stereo not drawn) | -0.555% (inactive) | –

SMILES | activity, negative = inhibition | Potency
CC[C@]1(O)CC2CN(CCc3c([nH]c4ccccc34)[C@@](C(=O)OC)(c3cc4c(cc3OC)N(C=O)[C@H]3[C@@](O)(C(=O)OC)[C@H](OC(C)=O)[C@]5(CC)C=CCN6CC[C@]43[C@@H]65)C2)C1 (stereo partly drawn) | 1.92% (inactive) | –
O=C(c1ccc(/C=C/c2n[nH]c3ccccc23)cc1)N1CCNCC1 | -1.32% (inactive) | –
CO/N=C(/C(=O)N[C@@H]1C(=O)N2C(C(=O)O)=C(Cn3ccc(=N)n3CCO)CS[C@H]12)c1csc(N)n1 | 0% (inactive) | –
Cn1cncc1C(N)(c1ccc(Cl)cc1)c1ccc2c(c1)c(-c1cccc(Cl)c1)cc(=O)n2C (stereo not drawn) | 0% (inactive) | –
CC(C)C1=CC2C(CC[C@]2(C)O)[C@](C)(O)CC1 (stereo partly drawn) | 2.68% (inactive) | –
C=C[C@H]1[C@H](O[C@@H]2O[C@H](CO)[C@@H](O)[C@H](O)[C@H]2O)OC=C(C(=O)OC)[C@H]1C/C=C(/C=O)[C@@H]1C(C(=O)OC)=CO[C@@H](O[C@@H]2O[C@H](CO)[C@@H](O)[C@H](O)[C@H]2O)[C@@H]1C=C | 1.02% [at 25.7 µM] (inactive) | –
CCOC(=O)C(CCc1ccccc1)NC(C)C(=O)N1C(=O)N(C)CC1C(=O)O (stereo not drawn) | 0% (inactive) | –
COc1cc2oc(-c3ccc(O)cc3O)cc2c(OC)c1CC=C(C)C | 1.96% (inactive) | –
CNC(=O)c1cccc(-c2ccc3c(N4CCOC[C@@H]4C)nc(N4CCOC[C@@H]4C)nc3n2)c1 | 4.38% (inactive) | –
COc1ccc(C2=N[C@@H](c3ccc(Cl)cc3)[C@@H](c3ccc(Cl)cc3)N2C(=O)N2CCNC(=O)C2)c(OC(C)C)c1 | -5.62% (inactive) | –
CC(C)CC1NC(=O)C(C)NC(=O)C(CC(C)C)OC(=O)CCCNC1=O (stereo not drawn) | 3.68% (inactive) | –
C/C=C/C=C/C(=O)N1CC[C@]23c4ccccc4N[C@H]4N(C)c5cccc6c5[C@@]42CCN([C@H]6C2OC2(C)C)[C@H]13 (stereo partly drawn) | -4.24% [at 25.7 µM] (inactive) | –
CC1=C(/C=C/C(C)=C\C=C\C(C)=C/C(=O)O)C(C)(C)CCC1 | -3.33% (inactive) | –
COc1c/c(=C2\C=c3ccccc3=N2)[nH]/c1=C\c1[nH]c(C)cc1C | – | 10.7 µM (active)
Cc1nc([C@](C)(O)CO)sc1-c1cnc(N)c(O[C@H](C)c2cc(F)ccc2-n2nccn2)c1 | 2.84% (inactive) | –
CCOC(=O)C(CCc1ccccc1)NC1CSC(c2cccs2)CN(CC(=O)O)C1=O (stereo not drawn) | -21.9% (inactive) | –
Cc1cc(N(C)C)ccc1-c1nc2ccc(-c3nc4ccc(N5CCN(C)CC5)cc4[nH]3)cc2[nH]1 | -21.2% (inactive) | –
